Compound activity deposited in PubChem by several laboratories.
BoNT-F LC inh: BoNT F light chain protease inhibition; Multiplex microsphere protease cleavage assay, flow cytometry; 360,000 tested, 0.22% active; inhibition, % at 10 µM; AID 588497; in the data active = inhibition above about 35%, passing the limit was not always enough; inconclusive = no clear call, values can overlap the other calls
PfHsp40 yeast: compounds rescuing yeast from Plasmodium falciparum HSP40 toxicity. growth rescue, % at 12.5 µM. S. cerevisiae expressing PfHsp40, growth rescue, ATP luminescence. AID 504582. 340,000 tested, 0.68% active; in the data active = growth rescue above about 28%, passing the limit was not always enough; inconclusive = no clear call, values can overlap the other calls;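 note: yeast W303a lacking pdr1 and pdr3 grown in galactose medium; growth measured after three days at 30 °C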
Anthrax LF inh2: blocks Bacillus anthracis lethal factor protease; P15917; multiplex microsphere protease cleavage assay, LF; inhibition, % at 10 µM; 360,000 tested, 0.12% active; AID 588501
Target sequence (P15917 whole entry, looked up): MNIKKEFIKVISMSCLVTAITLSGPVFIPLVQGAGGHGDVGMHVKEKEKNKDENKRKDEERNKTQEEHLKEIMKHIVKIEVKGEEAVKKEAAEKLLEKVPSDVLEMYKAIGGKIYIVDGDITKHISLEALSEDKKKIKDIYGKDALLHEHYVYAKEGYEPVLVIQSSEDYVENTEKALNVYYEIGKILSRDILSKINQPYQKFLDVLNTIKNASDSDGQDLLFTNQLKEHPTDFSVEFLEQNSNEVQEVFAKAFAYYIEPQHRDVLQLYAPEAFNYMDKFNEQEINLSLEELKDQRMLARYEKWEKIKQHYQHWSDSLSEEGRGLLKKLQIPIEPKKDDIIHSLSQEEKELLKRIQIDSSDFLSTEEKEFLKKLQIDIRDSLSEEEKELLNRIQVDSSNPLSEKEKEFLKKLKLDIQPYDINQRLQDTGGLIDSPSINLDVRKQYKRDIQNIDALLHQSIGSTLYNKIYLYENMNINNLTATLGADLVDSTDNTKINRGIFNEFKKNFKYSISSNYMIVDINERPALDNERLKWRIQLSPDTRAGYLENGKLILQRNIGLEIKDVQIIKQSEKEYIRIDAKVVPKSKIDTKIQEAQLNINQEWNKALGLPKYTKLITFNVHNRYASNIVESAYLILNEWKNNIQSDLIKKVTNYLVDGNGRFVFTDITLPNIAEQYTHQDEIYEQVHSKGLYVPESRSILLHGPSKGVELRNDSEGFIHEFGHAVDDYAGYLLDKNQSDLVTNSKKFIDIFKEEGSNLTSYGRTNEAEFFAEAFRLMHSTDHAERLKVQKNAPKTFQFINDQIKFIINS
Bead autofluor: counter-screen for toxin protease inhibitors: compound fluorescence; fluorescence intensity (concentration not given with the values); AID 624483; compound autofluorescence counterscreen, microsphere flow cytometry; hits give high values; 360,000 tested, 3.1% active; in the data active = fluorescence intensity above about 16000; inconclusive = no clear call, values can overlap the other calls
BoNT-A LC inh2: BoNT A light chain protease inhibition | multiplex microsphere protease substrate cleavage, flow cytometry | inhibition, % at 10 µM | 360,000 tested, 0.17% active | AID 588499
MazEF act: MazEF (E. coli) toxin RNase activation; FAM/BHQ RNA-DNA oligo cleavage fluorescence, 5 h; 350,000 tested, 0.32% active; P0AE70; activation, % at 20 µM; in the data active = activation above about 50%
Numbers stand for hits; i = inactive; ? = inconclusive; nt = no result given. Rows were chosen to be rich in hits. Some 4.3% of all compounds tested hit in one or more screens of this group. Cut-off read from the data, not from the text of the source, unless noted: active = inhibition above about 30%; inconclusive = no clear call, values can overlap the other calls; inactive = below that.

SMILES | BoNT-F LC inh | PfHsp40 yeast | Anthrax LF inh2 | Bead autofluor | BoNT-A LC inh2 | MazEF act
O=C(CSc1nnc(-c2ccccc2O)o1)N1CCc2ccccc2C1 | i | i | i | 20351 | ? | i
Cc1ccc(NC(=S)NCCN2CCOCC2)cc1C | i | i | i | 20237 | i | i
Oc1ccccc1-c1nc(NCc2ccco2)c2ccccc2n1 | ? | i | i | ? | i | 120
O=C(NNC1=C(C(=O)C(F)(F)F)CCC1)c1ccc(Cl)cc1 | i | i | i | i | i | i
Cc1[nH]c2ccccc2c1C(=O)C(=O)NC1CC1 | i | i | i | i | i | i
CC1Oc2ccccc2N(CC(=O)Nc2ccc3c(c2)OCCO3)C1=O (stereo not drawn) | i | i | i | i | i | i
O=C(Nc1ccc(C(F)(F)F)cc1)c1cccnc1N1CCOCC1 | i | i | i | 21885 | ? | i
Cc1cccc(NC(=S)N/N=C/c2ccc([N+](=O)[O-])s2)c1 | i | 56 | 52 | i | 88 | i
COc1ccc(C2(CNC(=O)c3ccc(OC)c([N+](=O)[O-])c3)CCOCC2)cc1OC | i | i | i | 21598 | ? | i
Cc1ccc(C(=O)Nc2ccccc2C(=O)O)cc1S(=O)(=O)NC1CCCCC1 | i | i | i | i | i | i
CCOc1ccc(NC(=O)COc2ccc(-n3cnnn3)cc2)cc1 | ? | i | ? | i | ? | i
NC(=O)C1CCN(C(=O)C(=O)c2cn(CC(=O)N3CCCCCC3)c3ccccc23)CC1 | i | i | 38.9 | i | 39.3 | i
O=C(CN1CCOCC1)Nc1c(C(=O)C2CC2)oc2ccccc12 | i | i | i | i | i | i
CCOC(=O)/C(C#N)=C1/C=C(C)NC(c2ccccc2O)=N1 | i | i | i | i | i | i
COC(=O)c1cnc(SC)nc1C | i | i | i | 20134 | ? | i
Oc1c(Cl)c(Cl)c(Cl)c(Cl)c1Cl | i | 298 | i | i | i | i
CSc1cc(-c2ccco2)oc1C(=O)c1ccco1 | nt | i | nt | nt | nt | i
COc1cc2c(cc1OC)CN(S(=O)(=O)/C=C/c1ccccc1)CC2 | 39.9 | i | i | i | i | i
COC(=O)c1ccc(CNC(=O)/C=C/c2cc([N+](=O)[O-])ccc2OC(F)F)cc1 | i | i | i | 19547 | i | i
N#CC1=C(N)Oc2c(ccc3cccnc23)C1c1ccccc1 (stereo not drawn) | i | i | i | i | i | i
CCOc1ccccc1NC(=O)COc1cccc(-n2cnnn2)c1 | i | i | i | 23672 | i | i
Cc1cccc(Cc2c(C)nc3c(C(=O)NCc4ccco4)cnn3c2C)c1 | i | i | i | 23199 | i | i
COc1cccc(CN2CC(C(=O)NCCCn3ccnc3C)CCC2=O)c1 (stereo not drawn) | i | i | i | i | i | i
CCOC(=O)C1CCCN(C(=O)Cc2ccc(OC)c(OC)c2)CC1 (stereo not drawn) | i | nt | i | i | i | nt
COc1cc(C(=O)N/N=C(\C)c2ccc(NC(=O)Cc3ccccc3)cc2)ccc1O | i | i | i | i | i | i
SMILES | BoNT-F LC inh | PfHsp40 yeast | Anthrax LF inh2 | Bead autofluor | BoNT-A LC inh2 | MazEF act
OC1(c2ccc(Cl)c(Cl)c2)C[n+]2ccccc2N1Cc1ccccc1 (stereo not drawn) | i | i | i | i | i | i
Cc1c(NS(=O)(=O)c2cc(C(=O)NCc3ccco3)cc(Cl)c2Cl)c(=O)n(-c2ccccc2)n1C | i | i | i | ? | i | i
Cc1cc(C)nc(N2CCC(C(=O)NCCc3ccc(F)cc3)CC2)n1 | i | i | i | 26052 | ? | i
CC(=O)C(C)Oc1ccc2c3c(c(=O)oc2c1)CCCC3 (stereo not drawn) | i | i | i | i | i | i
COc1ccc(C(=O)Nc2nc(C)cc(C)n2)cc1 | i | i | i | i | i | i
CC(C)(C)C(=O)Nc1ccccc1C(=O)Nc1cc(Cl)ccc1Cl | i | i | i | 23417 | i | i
Cn1c(N)c(C(=O)CN2CCN(S(=O)(=O)c3ccccc3C#N)CC2)c(=O)n(C)c1=O | i | nt | i | i | i | i
O=C(OCC(=O)c1ccc[nH]1)c1ccc(S(=O)(=O)C(F)F)cc1 | i | nt | i | i | i | i
Cc1oc(-c2ccc(Cl)cc2)nc1CN1CCCC(C(=O)NCc2cccnc2)C1 (stereo not drawn) | i | i | i | i | i | i
CCOC(=O)CCC(=O)NCc1ccc2c(c1)cc(C)n2C | i | i | i | 18146 | i | i
CCCCN1CC(=O)N2[C@H]3c4cc(C)ccc4OC[C@@H]3[C@H](c3ccccc3)[C@]2(C)C1=O | i | i | i | i | i | 87.0
O=C(CSc1nc2ccccc2c(=O)n1NC(=O)c1ccccc1)c1ccc(Cl)cc1 | i | i | i | 19026 | ? | i
CCc1nnc(NC(=O)CSc2nnc(CNc3ccc(F)cc3)n2C2CCCCC2)s1 | i | i | i | 16238 | i | i
O=C(O)CSCNC(=O)C12CC3CC(CC(C3)C1)C2 | i | i | i | 16463 | i | i
Cc1ccc(-n2c([S-])c(C(=O)Nc3ccc(OC(F)F)cc3)[n+]3ccc(C(=O)NCCO)cc23)cc1C | i | i | i | i | 50.9 | i
Cc1c(CN2CCCCC2C)c(=O)n(-c2ccccc2)n1C (stereo not drawn) | i | i | i | 22027 | ? | i
COc1ccc(C(=O)C2CCCN(C(=O)c3ccoc3C)C2)cc1F (stereo not drawn) | i | i | i | i | i | i
Cc1cc(C)c(C(=O)COC(=O)c2c(C)noc2C)cc1C | i | i | i | i | i | i
COc1ccccc1NC(=O)Nc1nn(C)c2cccc(OC)c12 | nt | i | nt | nt | nt | i
CC(C)CN(C(=O)COC(=O)c1ccccn1)c1c(N)n(Cc2ccccc2)c(=O)[nH]c1=O | i | i | i | i | i | i
COc1ccc(NC(=S)NCc2cccs2)cc1 | i | i | i | i | i | i
CC(C)(C)NC(=O)C(c1ccco1)N(C(=O)Cn1nnc(-c2ccc(F)cc2)n1)c1cccc(F)c1 (stereo not drawn) | i | i | i | 22593 | i | i
c1ccc(NC2=Nc3cccc4cccc2c34)cc1 | i | i | i | i | i | i
CSc1ccccc1NC(=O)c1cc(-c2cccs2)on1 | i | i | i | 24196 | ? | i
Cc1cccc(C(=O)Nc2cccnc2Cl)c1 | i | i | i | i | 66 | i
SMILES | BoNT-F LC inh | PfHsp40 yeast | Anthrax LF inh2 | Bead autofluor | BoNT-A LC inh2 | MazEF act
CC1(C(=O)NS(=O)(=O)c2cccc(Cl)c2)CCN1C(=O)c1cccc2ccccc12 (stereo not drawn) | i | nt | i | i | i | nt
CC(C)(C)c1cnnn1-c1ccc(C=O)cc1 | i | i | i | 24224 | i | i
Cc1ccc2c(c1C)NC(=O)C2(O)CC(=O)c1ccc2c(c1)OCO2 (stereo not drawn) | i | i | i | 16395 | ? | i
Cc1ccc(CCNC(=O)C2CCCN(C(=O)N(C)C)C2)cc1 (stereo not drawn) | i | i | i | 25529 | i | i
CC(C)(C)OC(=O)C[C@@H]1C/C=C\C[C@@H](CC(=O)NCCO)C(=O)N2CCC[C@H]2COC1=O | i | i | i | i | i | i
CCCc1ccc(-c2csc(NC(=O)C3=COCCO3)n2)cc1 | i | 50 | i | i | i | i
Fc1ccccc1/C=C1\CCCC2=C1Nc1nnnn1C2c1ccccc1F (stereo not drawn) | i | i | i | 22685 | i | i
COc1ccc(NC(=O)CSc2nnc(-c3ccccn3)n2-c2ccccc2)cc1OC | i | i | i | 20651 | i | i
